Data as given in PMC4336329 (PLoS ONE, 2015).
Among all 310,000 compounds or so, about 2,200 (0.71%) showed an effect of 50% or more. Effects have a minus sign here. The sample holds strong results, similar compounds and a random draw of the others, so the mix is not that of the screen.

What follows are molecules tested against human ether-à-go-go-related gene (hERG) potassium channel (human, UniProt Q12809) (assay: primary screen, population patch clamp on CHO cells stably expressing hERG; higher = less effect of the substance).
Chain of human ether-à-go-go-related gene (hERG) potassium channel (Q12809 whole entry, looked up): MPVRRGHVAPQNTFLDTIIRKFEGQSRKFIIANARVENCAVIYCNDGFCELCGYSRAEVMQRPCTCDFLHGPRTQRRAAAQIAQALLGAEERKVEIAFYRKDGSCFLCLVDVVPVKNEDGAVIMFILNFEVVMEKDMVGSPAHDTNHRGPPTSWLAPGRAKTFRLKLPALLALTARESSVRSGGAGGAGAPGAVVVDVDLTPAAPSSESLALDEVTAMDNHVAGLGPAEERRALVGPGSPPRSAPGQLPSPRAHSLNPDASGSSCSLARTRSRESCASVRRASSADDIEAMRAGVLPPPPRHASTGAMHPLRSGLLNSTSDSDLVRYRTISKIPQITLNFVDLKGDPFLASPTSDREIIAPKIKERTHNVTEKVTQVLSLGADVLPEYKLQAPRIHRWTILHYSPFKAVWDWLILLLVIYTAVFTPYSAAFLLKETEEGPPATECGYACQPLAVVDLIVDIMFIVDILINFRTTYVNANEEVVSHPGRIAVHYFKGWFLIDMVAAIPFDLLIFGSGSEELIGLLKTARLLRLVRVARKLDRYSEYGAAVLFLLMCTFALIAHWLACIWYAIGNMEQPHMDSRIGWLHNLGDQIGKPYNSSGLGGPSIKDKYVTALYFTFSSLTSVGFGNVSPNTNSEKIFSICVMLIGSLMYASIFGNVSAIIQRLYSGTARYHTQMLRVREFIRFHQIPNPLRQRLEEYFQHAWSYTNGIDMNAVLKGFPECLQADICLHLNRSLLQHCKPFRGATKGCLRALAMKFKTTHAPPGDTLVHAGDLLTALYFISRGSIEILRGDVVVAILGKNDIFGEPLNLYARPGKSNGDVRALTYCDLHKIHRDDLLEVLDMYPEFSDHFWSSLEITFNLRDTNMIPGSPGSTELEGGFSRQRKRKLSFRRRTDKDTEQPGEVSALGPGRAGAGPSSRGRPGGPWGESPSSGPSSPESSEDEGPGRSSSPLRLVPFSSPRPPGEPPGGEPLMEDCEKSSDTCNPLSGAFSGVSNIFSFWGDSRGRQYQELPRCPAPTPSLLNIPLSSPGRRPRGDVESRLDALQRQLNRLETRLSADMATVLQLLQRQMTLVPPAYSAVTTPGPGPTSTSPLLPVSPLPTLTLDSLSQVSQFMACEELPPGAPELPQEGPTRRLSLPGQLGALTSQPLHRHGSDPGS

Row | Structure (SMILES) | hERG current change (%, negative = inhibition) at 1uM [%]
1 | COc1ccc(C(=S)N2CCOCC2)cc1OC(=O)c1ccc([N+](=O)[O-])cc1[N+](=O)[O-] | -63.1
2 | O=C(NC1(C(F)(F)F)NC(=O)N(Cc2ccco2)C1=O)c1cccs1 (stereo not shown) | 19.2
3 | Cc1ccc(S(=O)(=O)c2cc3c(=O)n4ccccc4nc3n(C3CCCCC3)c2=N)cc1 | -0.427
4 | O=C(CN(Cc1ccccc1)S(=O)(=O)c1ccc(Br)cc1)NCC1CCCO1 (stereo not shown) | -80.5
5 | O=C(/C=C/c1ccc(-c2ccccc2)o1)c1ccccc1 | 10.1
6 | CC(Sc1nc2ccccc2n1C)C(=O)Nc1ccc(N2CCOCC2)cc1 (stereo not shown) | 6.2
7 | CCOc1ccc(NC(=O)C(=O)NCCN2CCN(C(=O)c3ccc(C)cc3)CC2)cc1 | -65.5
8 | CCS(=O)(=O)NCCCc1ccccc1 | -5.33
9 | CCCN1CCN(S(=O)(=O)c2c(C)[nH]c(C)c2C(=O)N2CCCCC2)CC1 | -0.989
10 | O=C(Nc1ccnn1C1CCN(CCCc2ccccc2)CC1)c1ccccc1Cl | -87.3
11 | COc1ccc(NC(=O)CN2CCN(CC(=O)Nc3ccc(F)cc3)CC2)cc1Cl | -88.6
12 | O=C(NC1CCCC1)C(c1ccccn1)N(Cc1ccccc1F)C(=O)c1csnn1 (stereo not shown) | 10.7
13 | CCOC(=O)C1(Cc2ccc(Cl)cc2)CCN(Cc2cn(CC)nc2C)CC1 | -28.5
14 | Cc1cc(C(=O)NC2CCCCCCC2)ccc1[N+](=O)[O-] | 13.3
15 | COc1ccc(CNS(=O)(=O)c2ccc(-n3cnnn3)c(OC)c2)cc1 | -2.65
16 | CC(C)Cn1c(N2CCN(C(=O)/C=C/c3ccccc3)CC2)nc2ccccc21 | -32.9
17 | Cc1ccc(-c2ccc(C(=O)NCCCNC(=O)c3cnccn3)o2)cc1Cl | 18.8
18 | COc1ccc(Nc2nc(N3CCN(C)CC3)nc3ccccc23)c(OC)c1 | -76.6
19 | Cc1c(C(=O)NCc2ccco2)oc2ccccc12 | 9.16
20 | CCOc1cc(C2NC(=O)NC(C)=C2C(=O)OC(C)CC)cc(Br)c1O (stereo not shown) | 10.2
21 | CCOC(=O)c1c(NC(=O)c2ccccc2C(=O)O)sc2c1CCCC2 | 16.3
22 | O=C(CCc1nc2ccccc2c(=O)[nH]1)N1CCN(C/C=C/c2ccccc2)CC1 | -12.3
23 | COc1ccc(COc2ccc(S(=O)(=O)N3CCCC3)cc2C(N)=O)cc1F | 17.7
24 | OCC1(CCCc2ccccc2)CCN(Cc2ccc(F)cc2)CC1 | -25.3
25 | CC(=O)N(c1ccccc1C)S(=O)(=O)c1ccc(Cl)cc1 | 10
26 | COCCn1nnnc1C(c1ccc(OC)cc1OC)N1CCN(c2ccccc2F)CC1.Cl (stereo not shown) | -2.19
27 | COc1ccc2[nH]cc(CCNC(=O)CCC3CCCCC3)c2c1 | 1.77
28 | O=C(CN1CCC(n2cnc3cc(F)ccc32)CC1)Nc1ccccc1Br | -23.5
